PAX8 inh HTS – inhibitors of PAX8-driven TPO luciferase reporter, primary screen, RMG-I cells, single concentration; inhibition, % at 12.6 µM; AID 652154, 2013; 360,000 compounds, 1.2% hits; SteadyGlo, 24 h;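 active = mean replicate inhibition at least 60% with every replicate also reaching 60%; inconclusive = only one of the two criteria is met; inactive = mean below 60% and not all replicates reaching 60%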;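 also: luciferase light reporting Pax8 driven TPO promoter activity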
LGR2 inh – inhibitors of bursicon-induced LGR2 CRE-luciferase signal, primary screen, cell-based, HEK293, CRE-luciferase reporter, bursicon stimulation; 380,000 compounds, 0.35% hits; inhibition, % at 9.99 µM; bursicon-stimulated, 4 h; Drosophila bursicon receptor LGR2 (rickets); AID 720647, 2013;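 active = drop in luminescence signal, shown as inhibition above about 50% in the replicate tests, limit read from the data, passing the limit was not always enough; inconclusive = probably only some replicates passing the limit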;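 also: agonist challenge used bursicon conditioned medium at about half maximal strength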
Shn3 3UTR inh – reduction of Shn3 3'UTR firefly luciferase signal, primary screen, Schnurri-3 inhibitor project, cell-based, Clone20 osteoblasts, set 2; Clone20 osteoblast Shn3 3'UTR firefly luciferase, 24 h; inhibition, % at 12.5 µM; 360,000 compounds, 0.52% hits; AID 588674, 2011;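 active = mean inhibition of at least 75% with every replicate also reaching 75%; inconclusive = mean inhibition at least 75% but some replicate below; inactive = mean inhibition below 75%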
CF NFkB block – inhibitors of PAF-induced NF-kB signaling, primary screen, cell-based, GFP fluorescence, uHTS; KKLEB NF-kB-GFP reporter, GFP fluorescence overnight; inhibition, % at 5 µM; 360,000 compounds, 0.86% hits; AID 588850, 2011;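 active = at least 50% inhibition at 5 µM, scaled per plate between neutral and stimulator controls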;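 also: PAF is a Pseudomonas aeruginosa culture filtrate used as stimulus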
KKLEB tox – cytotoxicity in KKLEB CF airway cells, primary screen, cytotoxicity control for CF NF-kB inhibitor project, cell-based, uHTS, fluorescence assay plates; activity change (cytotoxicity), % at 5 µM; 360,000 compounds, 0.36% hits; KKLEB CF airway cells viability, ATPlite luminescence, overnight; hits give low values; cells stimulated with P. aeruginosa culture filtrate; AID 602141, 2011;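 active = corrected activity change at or below -50% at 5 µM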
EWS-Fli block – EWS/Fli-driven NR0B1 reporter inhibitors, primary screen, A673 cells, NR0B1 luciferase, luminescence, MLPCN library | viability-normalised | 350,000 compounds, 0.67% hits | inhibition, % at 12.6 µM | AID 651661, 2012;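 active = mean inhibition of at least 50% after viability correction, with every replicate also passing that limit; inconclusive = mean reaches 50% but only one of two replicates passes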;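 also: firefly luciferase signal divided by Alamar Blue viability fluorescence both relative to DMSO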
Hits are given with their value; – = inactive; ? = inconclusive; · = not tested or not shown. Rows were chosen to be rich in hits. Some 2% of all compounds tested hit in one or more screens of this group.

SMILES | PAX8 inh HTS | LGR2 inh | Shn3 3UTR inh | CF NFkB block | KKLEB tox | EWS-Fli block
C[C@@H]1CN([C@@H](C)CO)S(=O)(=O)c2ccc(C#C[C@@H](C)O)cc2O[C@H]1CN(C)C(=O)C1CCCCC1 | · | – | · | · | · | –
Cc1nc2ccccc2n1-c1nc(-c2ccco2)cc(C(F)(F)F)n1 | · | – | – | 93.9 | -81.9 | ·
C[C@H]1CN([C@@H](C)CO)C(=O)c2cc(NC(=O)CCC(F)(F)F)ccc2O[C@H]1CN(C)Cc1ccc(C(F)(F)F)cc1 | – | – | · | · | · | –
Cc1[nH]c2ccccc2c1C(=O)CCl | – | – | – | 64 | – | –
COc1cc2nc(SCc3ccc(F)cc3)n(Cc3cccs3)c(=N)c2cc1OC | · | · | – | – | – | ·
C[C@@H]1CN([C@@H](C)CO)C(=O)c2cc(NC(=O)Nc3cccc4ccccc34)ccc2O[C@@H]1CN(C)Cc1ccc2c(c1)OCO2 | 76.2 | – | · | · | · | –
CC=Cc1ccc2n(c1=O)C[C@H]1[C@H](CO)[C@@H](C(=O)N3CCc4ccccc4C3)N(C(=O)C3CC3)[C@@H]21 (mixture of isomers) | – | – | · | · | · | –
O=C(C[C@@H]1CC[C@@H](NC(=O)c2ccccc2)[C@H](CO)O1)NCc1ccncn1 | – | – | · | · | · | –
COc1ccc(C(=S)N2CCN(c3cccc(Cl)c3)CC2)c(OC)c1 | – | – | – | – | – | 56.1
COc1ccc(S(=O)(=O)Nc2ccc3c(c2)C(=O)N([C@H](C)CO)C[C@H](C)[C@H](CN(C)S(=O)(=O)c2ccc(Cl)cc2)OCCCC[C@@H](C)O3)cc1 | – | – | · | · | · | –
Cc1c(C(=O)OCc2ccccc2)[nH]c2c1C(=O)CC(c1ccco1)C2 (stereo unspecified) | · | · | 86 | 57 | – | ·
O=C(Nc1ccccn1)c1cc2ccccc2o1 | · | · | – | – | – | ·
Cn1nccc1C(=O)N/N=C/c1c(O)ccc2ccccc12 | – | – | 94 | – | – | –
C[C@H](CO)N1C[C@H](C)[C@H](CN(C)C(=O)c2ccc(F)cc2)Oc2ncc(C3=CCCCC3)cc2C1=O | · | – | · | · | · | –
COc1cc(NC(=O)c2cc(-c3ccc4c(c3)OCO4)on2)cc(OC)c1OC | – | – | – | – | – | –
C[C@H]1CCCCO[C@@H](CN(C)C)[C@@H](C)CN([C@@H](C)CO)C(=O)c2cc(NC(=O)Nc3ccc(C(F)(F)F)cc3)ccc2O1 | 88.2 | – | · | · | · | –
O=C1Nc2ccc(Br)cc2/C1=C/C(=O)c1ccc2c(c1)OCO2 | – | – | 97 | – | – | ?
COc1cc(C(=O)Oc2cccc(Nc3ncnc4ccccc34)c2)cc(OC)c1OC | · | 85 | – | – | – | –
CC(=O)N1[C@H](CO)[C@@H]2c3ccccc3N(C(=O)Nc3cc(F)ccc3F)C[C@@H]21 | – | – | · | · | · | –
Nn1cnnc1N/N=C\c1ccc(-c2ccccc2[N+](=O)[O-])o1 | 92.5 | – | – | – | – | –
CC(C)[C@H](N)C(=O)N[C@H]1CCC2C3CC=C4C[C@@H](O)CC[C@]4(C)C3CC[C@@]21C (stereo partly specified) | – | – | – | – | -71.5 | 53.2
CCCNC(=O)Nc1ccc2c(c1)C(=O)N(C)[C@H]1CC[C@H](CC(=O)O)O[C@@H]1CO2 | – | – | · | · | · | –
C[C@H]1CN([C@@H](C)CO)C(=O)c2c(c3ccccc3n2C)-c2ccccc2CO[C@@H]1CN(C)Cc1ccc(C(F)(F)F)cc1 | 64 | – | · | · | · | –
O=C(c1cnccn1)N1CC(=O)N2[C@H](CO)[C@H](c3ccc(C#CC4CCCC4)cc3)[C@@H]2C1 | · | – | · | · | · | –
COC(=O)C[C@H]1CC[C@@H]2[C@@H](COc3ccc(NC(=O)C4CC4)cc3C(=O)N2C)O1 | – | – | · | · | · | –
SMILES | PAX8 inh HTS | LGR2 inh | Shn3 3UTR inh | CF NFkB block | KKLEB tox | EWS-Fli block
COc1ccc(CC2(CO)CCN(CC3=Cc4cc(Cl)ccc4OC3)CC2)cc1 | – | – | 90 | – | – | –
COc1ccc(-n2nc(C(=O)Nc3ccc(OC)c(OC)c3)c3c4ccccc4n(C)c3c2=O)cc1 | – | · | – | 64 | -60 | ·
Cc1ccc(NC(=O)/C=C/c2ccc([N+](=O)[O-])s2)c(C)c1 | 98 | – | 94 | – | – | 71
c1ccc(CN=C(NCc2ccccc2)NCc2ccccc2)cc1 | – | – | 83 | – | – | –
CC(=O)N1[C@H](CO)[C@H](c2ccc(-c3cccnc3)cc2)[C@H]1CNC(=O)C1CCC1 | · | – | · | · | · | ·
Cc1ccc(S(=O)(=O)N(C)C[C@@H]2Oc3ccc(NS(=O)(=O)c4cn(C)cn4)cc3CC(=O)N([C@@H](C)CO)C[C@@H]2C)cc1 | – | – | · | · | · | –
Cc1cccc(NC(=O)c2nc[nH]c2C(=O)NCCCCCNC(=O)OC(C)(C)C)c1 | – | – | – | – | – | –
COc1ccc(/C=C2\CN(Cc3ccccc3)C/C(=C\c3ccc(OC)cc3OC)C2=O)c(OC)c1 | 92.9 | · | – | – | – | ·
Cc1ccc(S(=O)(=O)Nc2ccc3c(c2)CC(=O)N([C@@H](C)CO)C[C@@H](C)[C@H](CN(C)Cc2ccc(Cl)c(Cl)c2)O3)cc1 | 92 | – | · | · | · | –
O=C(C[C@H]1CC[C@H]2[C@@H](COC[C@@H](O)CN2S(=O)(=O)c2cccc(Cl)c2)O1)Nc1ccc(-c2ccccc2)cc1 | 87 | – | · | · | · | –
COc1ccc(NC(=O)Nc2ccc3c(c2)C(=O)N([C@H](C)CO)C[C@H](C)[C@H](CN(C)C(=O)Nc2cccc4ccccc24)OCCCC[C@@H](C)O3)cc1 | – | – | · | · | · | –

Screens: PubChem, several laboratories
